# Source: PubChem BioAssay (Tox21)
# A number with no mark means an inactive call. Inconclusive results are not listed. Entries that show only a call come without a potency. The source made the active and inactive calls. Unless noted, calls follow the shape of the full dose curve.
# What was measured:
# [1] = target: Thyrotropin receptor (Homo sapiens) (UniProt P16473); assay: qHTS assay to identify small molecule agonists of the thyroid stimulating hormone receptor (TSHR) signaling pathway (AID 1224843); also: nearly all actives have a fitted effect of over 45% in size
# Chain of Thyrotropin receptor (Homo sapiens) (P16473 whole entry, looked up): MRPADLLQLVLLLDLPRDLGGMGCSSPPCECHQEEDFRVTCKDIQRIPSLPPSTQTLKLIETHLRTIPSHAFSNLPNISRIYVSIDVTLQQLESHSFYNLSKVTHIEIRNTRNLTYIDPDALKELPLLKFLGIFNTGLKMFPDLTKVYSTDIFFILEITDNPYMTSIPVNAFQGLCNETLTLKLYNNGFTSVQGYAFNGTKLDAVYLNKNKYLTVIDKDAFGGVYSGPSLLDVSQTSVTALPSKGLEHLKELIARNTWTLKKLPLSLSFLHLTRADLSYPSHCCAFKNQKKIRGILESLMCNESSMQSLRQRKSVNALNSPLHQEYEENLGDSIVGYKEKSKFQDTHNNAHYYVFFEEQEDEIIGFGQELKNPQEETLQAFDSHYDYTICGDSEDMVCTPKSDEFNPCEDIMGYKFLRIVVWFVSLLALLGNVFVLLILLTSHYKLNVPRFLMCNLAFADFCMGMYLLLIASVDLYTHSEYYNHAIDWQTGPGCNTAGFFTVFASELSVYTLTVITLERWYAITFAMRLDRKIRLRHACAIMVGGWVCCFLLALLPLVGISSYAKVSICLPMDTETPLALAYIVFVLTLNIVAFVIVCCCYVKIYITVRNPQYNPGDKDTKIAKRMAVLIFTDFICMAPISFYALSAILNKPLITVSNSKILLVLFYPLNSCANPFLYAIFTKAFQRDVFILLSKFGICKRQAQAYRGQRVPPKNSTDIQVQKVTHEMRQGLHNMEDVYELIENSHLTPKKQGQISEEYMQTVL
# Outline: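 HEK293 cells stably bearing the thyrotropin receptor were plated at 800 cells/well and challenged with compound (30 min, RT). Accumulated cAMP was quantified via cAMP-d2 competing for cryptate-tagged antibody.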
# [2] = qHTS assay to identify small molecule agonists of the hypoxia (HIF-1) signaling pathway - cell viability counter screen (AID 1224844); also: nearly all actives have a fitted effect of over 50% in size
# Outline: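 ME-180 HRE-bla cells, 2,000/well, 0.5% dialyzed FBS; 5 hr settle, 17 hr compound at 37C/5% CO2; CCF4-AM reporter read first, then CellTiter-Glo luminescence after 30 min RT.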
# [3] = qHTS assay to identify small molecule agonists of H2AX (AID 1224845; active = well fitted activation curve with a large enough effect in the signal ratio in the repeat runs, not every such curve was filed as active; the % refers to the signal ratio)
# Outline: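 Phospho-H2AX Ser139 measured by HTRF (ex 320 nm; em 665 and 620 nm) after 24 hr antibody incubation. Compounds, 15 concentrations, 0.76% DMSO, were applied to CHO-K1 cells for 3hr at 37C before lysis.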
# [4] = qHTS assay to identify small molecule agonists of the hypoxia (HIF-1) signaling pathway (AID 1224846; active = well fitted activation curve with a large enough effect in the signal ratio in the repeat runs, not every such curve was filed as active; the % refers to the signal ratio)
# Outline: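 Cell line: CellSensor HRE-bla ME-180; 2,000 cells/well; 0.5% dialyzed FBS; 5 h preincubation; DMSO compound pin transfer; 17 h, 37C, 5% CO2; CCF4-AM added; bla FRET signal scored for activation.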
# [5] = qHTS assay to identify small molecule agonists of H2AX - cell viability counter screen (AID 1224847);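 also: wild-type CHO-K1 cells; top concentration of the series differs between compounds; nearly all actives have a fitted effect of over 30% in size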
# Outline: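 CHO-K1 cells plated overnight at 37C, then exposed 3 h at 37C to compounds at 15 concentrations (0.76% DMSO final). Viability by CellTiter-Glo luminescence after 30 min at room temperature.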
# [6] = qHTS assay to identify small molecule antagonists of the estrogen related receptor (ERR) signaling pathway from Tox21 library (AID 1224848; active = well fitted curve in the direction sought with a large enough effect in the repeat runs; an effect the other way counts as inactive or inconclusive; also: nearly all actives have a fitted effect of over 50% in size; also: potency is read from the fitted curve at half-maximal effect)
# Outline: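 Reading was by luminescence 30 min after ONE-Glo addition. Before that, ERR cells at 2,000 per well had rested 6 h at 37 C/5% CO2 and then received pin-tooled compounds in DMSO for 18 h at 37 C.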
# [7] = qHTS assay to identify small molecule agonists of the estrogen related receptor (ERR) signaling pathway from Tox21 library (AID 1224849); conditions: ERR reporter cell line, ONE-Glo luciferase, 18 h; at 92.4 µM (top of the series) unless noted; also: nearly all actives have a fitted effect of over 15% in size
# Outline: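 ERR cells, 6 h pre-incubation 37 C/5% CO2; cpd in DMSO pinned; 18 h 37 C; ONE-Glo added, 30 min RT; luminescence read. Agonist mode, qHTS.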
# [8] = qHTS RealTime-Glo MT Cell Viability Assay in HepG2 cells - 24 hour (AID 1224867; active = well fitted curve in the direction sought with a large enough effect in the repeat runs; an effect the other way counts as inactive or inconclusive; also: nearly all actives have a fitted effect of over 50% in size)
# Outline: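 Viability was tracked continuously by NanoLuc luminescence from prosubstrate reduced by living HepG2 cells, at successive time points over 40 h of compound exposure. Cells with reagent were preincubated 5 h at 37 °C before compound addition.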
# [9] = qHTS RealTime-Glo MT Cell Viability Assay in HEK293 cells - 32 hour (AID 1224868; active = well fitted curve in the direction sought with a large enough effect in the repeat runs; an effect the other way counts as inactive or inconclusive; also: nearly all actives have a fitted effect of over 50% in size; also: potency is read from the fitted curve at half-maximal effect; as to activity change, negative = cytotoxic: top concentration of the series differs between compounds)
# Outline: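 Viability tracked continuously by luminescence as live cells reduce a prosubstrate for NanoLuc; HEK293 cells preincubated 5 h, compound-treated at 37 C, and read at 0, 8, 16, 24, 32 and 40 h.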
# [10] = A CellTox Green Cytotoxicity Assay to monitor cytotoxicity in HEK293 cells - 0 hour (AID 1224869; active = well fitted curve in the direction sought with a large enough effect in the repeat runs; an effect the other way counts as inactive or inconclusive; also: nearly all actives have a fitted effect of over 50% in size)
# Outline: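 Nonlytic real-time cytotoxicity: HEK293 + CellTox Green reagent plated, 5 h preincubation, pintool compound addition (23 nL in DMSO), 37 C for 40 h, fluorescence measured at successive time points.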
structure (smiles),measurement,setting,value
CCO[Si](CCCS)(OCC)OCC,Potency,[1],inactive
same,outcome,[2],inactive
same,outcome,[3],inactive
same,outcome,[4],inactive
same,Potency,[5],inactive
same,Potency,[6],inactive
same,"activity change, positive = activation",[7],5.01%
same,outcome,[8],inactive
same,Potency,[9],inactive
same,outcome,[10],inactive
COC(=O)CCCCCCCC(=O)OC,Potency,[1],inactive
same,outcome,[2],inactive
same,outcome,[3],inactive
same,outcome,[4],inactive
same,Potency,[5],inactive
same,Potency,[6],inactive
same,"activity change, positive = activation",[7],1.98%
same,outcome,[8],inactive
same,Potency,[9],inactive
same,outcome,[10],inactive
CCc1ccc(C=O)cc1,Potency,[1],inactive
same,outcome,[2],inactive
same,outcome,[3],inactive
same,outcome,[4],inactive
same,Potency,[5],inactive
same,Potency,[6],inactive
same,"activity change, positive = activation",[7],5.25%
same,outcome,[8],inactive
same,Potency,[9],inactive
same,outcome,[10],inactive
CCCCCCCCCCCCCC,Potency,[1],inactive
same,outcome,[2],inactive
same,outcome,[3],inactive
same,outcome,[4],inactive
same,Potency,[5],inactive
same,Potency,[6],inactive
same,"activity change, positive = activation",[7],2.93%
same,outcome,[8],inactive
same,Potency,[9],inactive
same,outcome,[10],inactive
COc1cc(N)ccc1C,Potency,[1],inactive
same,outcome,[2],inactive
same,outcome,[3],inactive
same,outcome,[4],inactive
same,Potency,[5],inactive
same,Potency,[6],27 µM (active)
same,"activity change, positive = activation",[7],-31.2%
same,outcome,[8],inactive
same,Potency,[9],inactive
same,outcome,[10],inactive
C=C(C)C(=O)OCCNC(C)(C)C,Potency,[1],inactive
same,outcome,[2],inactive
same,outcome,[3],inactive
same,outcome,[4],inactive
same,Potency,[5],inactive
same,Potency,[6],inactive
same,"activity change, positive = activation",[7],-2.14%
same,outcome,[8],inactive
same,Potency,[9],inactive
same,outcome,[10],inactive
COc1ccc2nc(SCc3ncc(C)c(OC)c3C)[nH]c2c1,Potency,[1],inactive
same,outcome,[2],inactive
same,outcome,[3],inactive
same,outcome,[4],inactive
same,Potency,[5],inactive
same,Potency,[6],inactive
same,"activity change, positive = activation",[7],-13.6% [at 42.5 µM]
same,outcome,[8],inactive
same,outcome,[10],inactive
O=C(O)c1cc(Cl)cc([N+](=O)[O-])c1Cl,Potency,[1],inactive
same,outcome,[2],inactive
same,outcome,[3],inactive
same,outcome,[4],inactive
same,Potency,[5],inactive
same,Potency,[6],inactive
same,"activity change, positive = activation",[7],-9.65%
same,outcome,[8],inactive
same,Potency,[9],inactive
same,outcome,[10],inactive
CCCCC(CC)COCCO (stereo not given),Potency,[1],inactive
same,outcome,[2],inactive
same,outcome,[3],inactive
same,outcome,[4],inactive
same,Potency,[5],inactive
same,Potency,[6],inactive
same,"activity change, positive = activation",[7],5.52%
same,outcome,[8],inactive
same,Potency,[9],inactive
same,outcome,[10],inactive
CC(C)=CCOC(=O)c1ccccc1,Potency,[1],inactive
same,outcome,[2],inactive
same,outcome,[3],inactive
same,outcome,[4],inactive
same,Potency,[5],inactive
same,Potency,[6],inactive
same,"activity change, positive = activation",[7],2.82%
same,outcome,[8],inactive
same,Potency,[9],inactive
same,outcome,[10],inactive
CCCCCCCCOS(=O)(=O)O,Potency,[1],inactive
same,outcome,[2],inactive
same,outcome,[3],inactive
same,outcome,[4],inactive
same,Potency,[5],inactive
same,Potency,[6],inactive
same,"activity change, positive = activation",[7],6.25%
same,outcome,[8],inactive
same,Potency,[9],inactive
same,outcome,[10],inactive
BrCCCCCBr,Potency,[1],inactive
same,outcome,[2],inactive
same,outcome,[3],inactive
same,outcome,[4],inactive
same,Potency,[5],inactive
same,Potency,[6],inactive
same,"activity change, positive = activation",[7],6.39%
same,outcome,[8],inactive
same,Potency,[9],inactive
same,outcome,[10],inactive
O=C(OCc1ccccc1)C(=O)OCc1ccccc1,Potency,[1],inactive
same,outcome,[2],inactive
same,outcome,[3],inactive
same,outcome,[4],inactive
same,Potency,[5],inactive
same,Potency,[6],inactive
same,"activity change, positive = activation",[7],0.466%
same,outcome,[8],inactive
same,Potency,[9],inactive
same,outcome,[10],inactive
CC(=O)c1sc(C)nc1C,Potency,[1],inactive
same,outcome,[2],inactive
same,outcome,[3],inactive
same,outcome,[4],inactive
same,Potency,[5],inactive
same,Potency,[6],inactive
same,"activity change, positive = activation",[7],-11%
same,outcome,[8],inactive
same,Potency,[9],inactive
same,outcome,[10],inactive
BrCc1cccc(Oc2ccccc2)c1,Potency,[1],inactive
same,outcome,[2],inactive
same,outcome,[3],inactive
same,outcome,[4],inactive
same,Potency,[5],inactive
same,Potency,[6],inactive
same,"activity change, positive = activation",[7],0.526%
same,outcome,[8],inactive
same,Potency,[9],inactive
same,outcome,[10],inactive
COC(=O)C1CC(=O)C(C(=O)OC)CC1=O (stereo not given),activation,[1],-7.69% [at 8.39 µM]
same,"activity change, negative = cytotoxicity",[2],4.68% [at 6.97 µM]
same,activation (H2AX phosphorylation),[3],1.21% [at 14 µM]
same,activation,[4],0.935% [at 7.01 µM]
same,"activity change, negative = cytotoxicity",[5],-2.76% [at 14 µM]
same,"activity, negative = inhibition",[6],-0.445% [at 8.39 µM]
same,"activity change, positive = activation",[7],-0.229% [at 8.39 µM]
same,"activity change, negative = cytotoxicity",[8],1.03% [at 6.97 µM]
same,"activity change, negative = cytotoxic",[9],1.1% [at 6.97 µM]
same,cytotoxicity,[10],-3.09% [at 6.97 µM]
CCOc1cc([N+](=O)[O-])c(OCC)cc1N1CCOCC1,Potency,[1],inactive
same,outcome,[2],inactive
same,outcome,[3],inactive
same,outcome,[4],inactive
same,Potency,[5],inactive
same,outcome,[8],inactive
same,Potency,[9],15.5 µM (active)
same,outcome,[10],inactive
CC(CN)CC(C)(C)CCN (stereo not given),Potency,[1],inactive
same,outcome,[2],inactive
same,outcome,[3],inactive
same,outcome,[4],inactive
same,Potency,[5],inactive
same,outcome,[8],inactive
same,Potency,[9],inactive
same,outcome,[10],inactive
NCCN1CCOCC1,Potency,[1],inactive
same,outcome,[2],inactive
same,outcome,[3],inactive
same,outcome,[4],inactive
same,Potency,[5],inactive
same,outcome,[8],inactive
same,Potency,[9],inactive
same,outcome,[10],inactive
CC(S)C(=O)NCC(=O)O (stereo not given),Potency,[1],inactive
same,outcome,[2],inactive
same,outcome,[3],inactive
same,outcome,[4],inactive
same,Potency,[5],inactive
same,outcome,[8],inactive
same,Potency,[9],inactive
O=C(O)Cc1ccc(Cl)cc1Cl,Potency,[1],inactive
same,outcome,[2],inactive
same,outcome,[3],inactive
same,outcome,[4],inactive
same,Potency,[5],inactive
same,outcome,[8],inactive
same,Potency,[9],inactive
same,outcome,[10],inactive
C=CCCCCCCCCCCCC,Potency,[1],inactive
same,outcome,[2],inactive
same,outcome,[3],inactive
same,outcome,[4],inactive
same,Potency,[5],inactive
same,outcome,[8],inactive
same,Potency,[9],inactive
same,outcome,[10],inactive
CC(C)(C)OC(=O)c1ccc(O)cc1,Potency,[1],inactive
same,outcome,[2],inactive
same,outcome,[3],inactive
same,outcome,[4],inactive
same,Potency,[5],inactive
same,Potency,[6],inactive
same,outcome,[8],inactive
same,Potency,[9],inactive
same,outcome,[10],inactive
